SMILES strings stand for the structures. Screen size: about 340,000 compounds; about 2,100 (0.62%) were called active.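 Rule for the calls: active = first-screen hits whose inhibition reached a set limit at any dose in the follow-up dose series; inconclusive = inhibition above the set first-screen limit but never retested; inactive = the rest.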 A selection follows. Potency and affinity values are given separately.

Rac GTPase-activating protein 1 (Homo sapiens), sequence (Q9H0H5 whole entry, looked up): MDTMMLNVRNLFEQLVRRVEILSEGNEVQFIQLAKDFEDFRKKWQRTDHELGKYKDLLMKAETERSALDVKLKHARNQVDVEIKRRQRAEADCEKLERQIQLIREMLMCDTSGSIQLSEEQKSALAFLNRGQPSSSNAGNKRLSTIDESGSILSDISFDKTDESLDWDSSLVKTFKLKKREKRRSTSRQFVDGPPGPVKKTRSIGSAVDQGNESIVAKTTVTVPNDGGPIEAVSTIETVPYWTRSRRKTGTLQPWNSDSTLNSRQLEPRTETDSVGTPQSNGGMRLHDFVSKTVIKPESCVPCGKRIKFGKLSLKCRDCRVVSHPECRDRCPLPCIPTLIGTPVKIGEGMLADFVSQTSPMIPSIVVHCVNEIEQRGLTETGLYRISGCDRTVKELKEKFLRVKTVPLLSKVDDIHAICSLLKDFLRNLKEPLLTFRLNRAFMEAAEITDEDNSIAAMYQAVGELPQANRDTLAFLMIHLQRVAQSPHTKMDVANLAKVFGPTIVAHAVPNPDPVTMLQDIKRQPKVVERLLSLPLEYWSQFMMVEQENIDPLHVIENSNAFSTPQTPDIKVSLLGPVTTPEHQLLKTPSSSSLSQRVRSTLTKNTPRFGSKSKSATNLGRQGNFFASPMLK

This test addresses Rac GTPase-activating protein 1 (Homo sapiens) (UniProt Q9H0H5). Briefly: MgcRacGAP GTPase-activating activity inhibitors, confirmation, biochemical, ADP Hunter fluorescence, primary and confirmatory (AID 624330).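 Note: fluorescence reports GDP produced by GAP-driven GTP hydrolysis.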 To be noted: MgcRacGAP-stimulated Rac1 GTP hydrolysis, at 30 µM, stronger effect = higher value, GST-tagged Rac1 F28L mutant substrate.
For orientation: inhibition means the relative decrease from the control value, in per cent. Take `CN(C)CCNC(=O)NC(=O)c1ccc(Cl)cc1`: the inhibition was 7.5% (inactive).

For `CCOCCCNC(=S)Nc1ccc2nc3n(c(=O)c2c1)CCCCC3`, the inhibition was -1.06% (inactive).

As to `CC(C)C(=O)N1CCN(CCN2C(=O)c3cccc4cccc(c34)C2=O)CC1`, the inhibition was 12.5% (inactive).

Turning to `COC(=O)c1c(C)[nH]c(C(=O)C(C)OC(=O)c2ccco2)c1C` (centres undefined), the inhibition was 5.7% (inactive).

For `Cc1ccc(N(C(C)C(=O)Nc2ccccc2C(=O)N2CCOCC2)S(C)(=O)=O)cc1C` (centres undefined), the inhibition was 10.3% (inactive).

Take `O=C1c2ccccc2C(=O)c2[nH]c(=O)[nH]c21`: the inhibition is 8.15% (inactive).

Take `COCCNC(=S)NNc1ccc(Cl)c(C(=O)O)c1`: the inhibition is 7.21% (inactive).

In the case of `CCOC(=O)c1c(N2C(=O)Nc3ccccc3N2O)sc2c1CCCCC2`, the inhibition was 14.2% (inactive).

Turning to `CC1(C(=O)O)CCC(C(N)=O)C1(C)C` (centres undefined), the inhibition is 5.23% (inactive).

Regarding `O=C(O)C1OC2OC3(CCCCC3)OC2C2OC3(CCCCC3)OC12` (centres undefined), the inhibition is -5.5% (inactive).

As for `CC(=O)Nc1ccc(NC(=O)C(=O)c2cn(CC(=O)N3CCCC3)c3ccccc23)cc1`, the inhibition is 4.85% (inactive).

For `Cc1cc(C)n2ncc(C(=O)NCc3ccccc3)c2n1`, the inhibition was 0.67% (inactive).

As to `COc1cc(/C=N/NC(=S)Nc2cccc(C(=O)O)c2)cc(OC)c1OC`, the inhibition was 7.41% (inactive).

On to `COc1cc(/C=N/NC(=S)Nc2cccc(S(=O)(=O)N(C)C)c2)cc(OC)c1O`, for which the inhibition is -1.97% (inactive).

As to `COc1ccc(/C=N/NC(=S)Nc2cccc(C(=O)O)c2)cc1OC`, the inhibition was -9.15% (inactive).

Consider `CN(C)S(=O)(=O)c1cccc(NC(=S)N/N=C/c2cccc(O)c2)c1`, for which the inhibition was 2.96% (inactive).

`CCOC(=O)N1CCN(c2c(N3CCN(c4ccccc4OC)CC3)c(=O)c2=O)CC1`: the inhibition was 8.07% (inactive).

`O=C(COC(=O)c1ccc(Cl)c(S(=O)(=O)N2CCCCC2)c1)NCc1ccco1`: the inhibition was 5.55% (inactive).

Regarding `CCC(C)NS(=O)(=O)c1ccc(OCC(=O)Nc2ccc(F)cc2F)cc1` (centres undefined), the inhibition is 4.64% (inactive).

On to `CCCOc1ccc(/C(O)=C2/C(=O)C(=O)N(CCCn3ccnc3)C2c2ccco2)cc1` (centres undefined), for which the inhibition was 7.22% (inactive).

As for `COc1ccc(NC(=O)CN(c2cc(C)cc(C)c2)S(=O)(=O)c2c(C)n[nH]c2C)cc1`, the inhibition was 6.02% (inactive).

Consider `C=CCc1cc(Cl)ccc1OCCN1CC(C)OC(C)C1` (centres undefined), for which the inhibition was 26.3% (inactive).

Regarding `C=CCc1ccc(OCCCCN2CC(C)OC(C)C2)c(OC)c1` (centres undefined), the inhibition was 16.2% (inactive).

As to `CC(=O)C1=C(O)C(=O)N(c2ccc(F)cc2)C1c1ccc(C)cc1` (centres undefined), the inhibition was 9.06% (inactive).

For the molecule `COc1ccc(C(=O)C2CCCN(Cc3c[nH]c4ccccc34)C2)c(OC)c1` (centres undefined), the inhibition is -5.48% (inactive).

With `COc1ccc(Br)cc1CN1CCSCC1`, the inhibition is 19.9% (inactive).

In the case of `COc1ccc(Br)cc1CN1CCCCCCC1`, the inhibition was 11.8% (inactive).

Consider `c1ccc(CN2CCN(Cc3c[nH]c4ccccc34)CC2)cc1`, for which the inhibition is 8.7% (inactive).

As to `COc1ccc(Br)cc1CN1CCCCCC1`, the inhibition is 25.6% (inactive).

Regarding `COc1ccc(CN2CCN(Cc3c[nH]c4ccccc34)CC2)cc1`, the inhibition was 30.3% (inactive).

Take `COc1ccc(S(=O)(=O)N2CCN(Cc3c[nH]c4ccccc34)CC2)cc1`: the inhibition is -10.1% (inactive).

Turning to `COc1ccc(Br)cc1CN1CCN(S(=O)(=O)Cc2ccccc2)CC1`, the inhibition is 19.2% (inactive).

Regarding `CCOc1ccc(NC(=O)Nc2c(C)n(C)n(-c3ccccc3)c2=O)cc1`, the inhibition is 0.15% (inactive).

In the case of `O=C(NCc1ccc(F)cc1)C1CCCN(S(=O)(=O)c2ccc(Br)s2)C1` (centres undefined), the inhibition is 5.11% (inactive).

Turning to `COc1ccccc1NC(=O)C1=C(C)Nc2nc(-c3cccs3)nn2C1c1cccc(O)c1` (centres undefined), the inhibition was 3.45% (inactive).

As for `Cc1c(C(=O)OCC(=O)Nc2c(C)n(C)n(-c3ccccc3)c2=O)cccc1[N+](=O)[O-]`, the inhibition is -3.37% (inactive).

On to `COc1ccc(C(=O)N/C(=C\c2cc(OC)c(OC)cc2[N+](=O)[O-])C(=O)NCC(=O)O)cc1`, for which the inhibition is 5.33% (inactive).

For the molecule `CN(C)CCNC(=O)c1cccc2nc3cccc(F)c3nc12`, the inhibition was 14% (inactive).

Consider `COc1ccc(-c2nc3c(C(=O)NCCN(C)C)cccc3c3ccccc23)cc1`, for which the inhibition is 28.1% (inactive).

Turning to `CCN(CC)S(=O)(=O)c1cccc(C(=O)N/N=C/c2cccc(O)c2O)c1`, the inhibition is 15% (inactive).

For the molecule `O=C(N/N=C/c1ccc(F)c(F)c1)c1cccc(S(=O)(=O)N2CCCCC2)c1`, the inhibition is 0.51% (inactive).

Take `O=C(NN=Cc1ccc(F)cc1)c1cccc(S(=O)(=O)N2CCCC2)c1`: the inhibition was 6.35% (inactive).

For `CCOc1ccccc1/C=N/NC(=O)c1cccc(S(=O)(=O)N2CCOCC2)c1`, the inhibition was 5.13% (inactive).

Consider `O=C(/C=C/c1ccc(N2CCCCC2)c([N+](=O)[O-])c1)c1ccc(S(=O)(=O)N2CCCC2)cc1`, for which the inhibition is 6.38% (inactive).

For `CCOc1cc(/C=N/NC(=O)c2cccc(S(=O)(=O)N3CCCC3)c2)ccc1OCC(=O)N(C)C`, the inhibition is 5.83% (inactive).

Turning to `CCN(CC)S(=O)(=O)c1cccc(C(=O)N/N=C/c2cc(OC)c(O)c(OC)c2)c1`, the inhibition is 13.8% (inactive).

On to `O=C(O)c1ccc(S(=O)(=O)N2CCCCCCC2)cc1`, for which the inhibition is 13.8% (inactive).

As to `COc1cc2c(cc1OC)C(c1ccccc1)N(C(=O)C(C)(C)C)CC2` (centres undefined), the inhibition is 5.24% (inactive).

Take `COc1cc(/C=N/NC(=O)c2cccc(S(=O)(=O)N3CCCC3)c2)cc(OC)c1O`: the inhibition was 15.2% (inactive).

With `COc1cc(/C=N/NC(=O)c2cccc(S(=O)(=O)N3CCCCC3)c2)cc(Br)c1O`, the inhibition was 18.1% (inactive).

In the case of `O=C(COC(=O)C1CC1)NCCc1ccccc1`, the inhibition was -3.28% (inactive).

For the molecule `COCCCN1C(=O)C(CC(=O)NCc2ccco2)CC(C(=O)N(C)C)=C1C` (centres undefined), the inhibition was 14.3% (inactive).

Consider `CCOc1ccc(NS(=O)(=O)c2ccc(N)cc2)cc1`, for which the inhibition is 1.38% (inactive).

As to `CCOc1ccc(NC(N)=O)cc1`, the inhibition is 2.99% (inactive).

For the molecule `CCc1ccc(N2CN(Cc3cccnc3)CNC2=S)cc1`, the inhibition was 4.47% (inactive).

Consider `COc1ccc(C2C(C(=O)Nc3cccc(C)n3)c3ccccc3C(=O)N2C)cc1` (centres undefined), for which the inhibition is 5.99% (inactive).

Take `O=C(c1cccnc1)N1CCN(Cc2cccc(F)c2)CC1`: the inhibition was 23.3% (inactive).

`COc1ccc(Br)cc1CN1CCN(C(=O)c2cccc(F)c2)CC1`: the inhibition is 26.9% (inactive).

As to `O=C(c1cccnc1)N1CCN(Cc2ccc3ccccc3c2)CC1`, the inhibition is 22.8% (inactive).

As to `O=C(c1cccc(F)c1)N1CCN(Cc2ccco2)CC1`, the inhibition was 24.7% (inactive).

With `O=C(CCn1nc(-c2ccc(Cl)cc2)ccc1=O)N1CCN(c2ccccc2)CC1`, the inhibition is 11.2% (inactive).

`Cc1sc(NC(=O)CCC(=O)O)c(C#N)c1C`: the inhibition is 4.82% (inactive).

Consider `CCCCNc1c(-c2ccc(-c3ccc(OC)cc3)c(OC)c2)nc2ccccn12`, for which the inhibition was 0.86% (inactive).

In the case of `CCc1nc2ccccc2c(C(=O)O)c1C`, the inhibition was 1.89% (inactive).

As to `CCOc1ccc(CC2S/C(=N/N=C/c3ccco3)NC2=O)cc1` (centres undefined), the inhibition was -0.79% (inactive).

For `CN(C(=O)c1ccc(NC(=O)Cc2ccc(NC(=O)C3CCN(C(=O)C4CCCC4)CC3)cc2)cc1)C1CC1`, the inhibition is 4.41% (inactive).

On to `CCC(C)NC(=O)CNC(=S)N(CCCN1CCOCC1)Cc1cccs1` (centres undefined), for which the inhibition is -3.85% (inactive).

On to `Cc1ccc2c(c1)N(C(=O)CCC(=O)N1CCC(C(N)=O)CC1)CCO2`, for which the inhibition is -0.21% (inactive).

For `O=C(CN1C(=O)NC2(CCCCC2)C1=O)Nc1ccc(N2CCCCC2)cc1`, the inhibition was -8.69% (inactive).

Consider `CCC1(c2ccccc2)NC(=O)N(CC(=O)Nc2ccccc2N2CCCC2)C1=O` (centres undefined), for which the inhibition is 2.64% (inactive).

As to `Cc1cc(N2CCCC2)ccc1NC(=O)CN1C(=O)NC(C)(c2ccccc2)C1=O` (centres undefined), the inhibition was 22.9% (inactive).

On to `Cc1cc(Cl)ccc1NC(=O)CN1C(=O)NC2(CCCC2)C1=O`, for which the inhibition was 7.39% (inactive).

`Cc1ccc(C)c(NS(=O)(=O)c2cc3c4c(c2)CC(=O)N4CCC3)c1`: the inhibition was 12.2% (inactive).

Turning to `COc1cc([C@@H]2OC[C@@H]3[C@H]2CO[C@@H]3c2ccc3c(c2)OCO3)ccc1O`, the inhibition was 15.6% (inactive).

For the molecule `COc1cc(C2OCC3C(c4cc(OC)c(OC)c(OC)c4)OCC23)cc(OC)c1OC` (centres undefined), the inhibition was 3.17% (inactive).

`O=C1c2ccccc2C(=O)C1c1ccc(Br)cc1`: the inhibition was 9.65% (inactive).

For `COc1ccc(C2C(=O)c3ccccc3C2=O)cc1OC`, the inhibition is 8.73% (inactive).

Consider `COc1cc(C2N(C)C(=O)c3ccccc3N2C)ccc1O` (centres undefined), for which the inhibition was 9.29% (inactive).

In the case of `Cc1ccc(C2C(=O)c3ccccc3C2=O)cc1`, the inhibition is 5.72% (inactive).

With `O=C(NNc1nc2c(F)cccc2s1)c1ccccc1`, the inhibition is 3.05% (inactive).

As to `CC(=O)NC(CC(=O)NCCc1ccccc1)c1ccccc1` (centres undefined), the inhibition is 5.84% (inactive).

On to `COc1cc(/C=C/C(=O)O)cc(S(=O)(=O)N(CC(C)C)CC(C)C)c1OC`, for which the inhibition is 3.78% (inactive).

As to `Cc1cc(OC(C)C(=O)NCCCN2CCOCC2)c2c(C)cc(=O)oc2c1` (centres undefined), the inhibition was 5.41% (inactive).

As for `CCN1C[C@@H]2[C@@H]3C(=O)N(C)C(=O)[C@@H]3[C@](Cc3ccccc3)(C(=O)OC)N2C1=NCc1ccccc1`, the inhibition was 8.57% (inactive).

In the case of `COc1cccc(NC(=O)COc2ncnc3sc(C)c(C)c23)c1`, the inhibition is 5.65% (inactive).

As for `CCOc1ccccc1/C=C(/NC(=O)c1ccccc1)C(=O)N(CC)CC`, the inhibition is 5.35% (inactive).

On to `CC[C@]12C(=O)N(C)C[C@H]([C@@H]3C(=O)N(C)C(=O)[C@@H]31)N2C(=O)c1ccc(F)cc1`, for which the inhibition was 7.98% (inactive).

In the case of `CNS(=O)(=O)c1cccc(C(=O)OCC(=O)C23CC4CC(CC(C4)C2)C3)c1`, the inhibition is 2.1% (inactive).

For the molecule `COCc1cc(C)nc(OCC(=O)N/N=C/c2ccccc2)c1C#N`, the inhibition was 5.88% (inactive).

Turning to `O=C(COc1ccccc1[N+](=O)[O-])N/N=C/c1ccc(O)c([N+](=O)[O-])c1`, the inhibition is 5% (inactive).

For `COc1ccc(/C=N/NC(=O)COc2cccc3cccnc23)cc1OC`, the inhibition was 12% (inactive).

On to `O=C(COc1cccc2cccnc12)N/N=C/c1ccccc1O`, for which the inhibition is 9.73% (inactive).

On to `COCc1cc(C)nc(OCC(=O)N/N=C/c2ccc(C)cc2)c1C#N`, for which the inhibition is 6.19% (inactive).

As for `O=C(COc1ccccc1[N+](=O)[O-])N/N=C/c1ccncc1`, the inhibition is 3.99% (inactive).

Source of the values: PubChem BioAssay AID624330 (Southern Research Specialized Biocontainment Screening …, 2012).
